Experimental findings from paper PMC5540273 (PLoS ONE, 2017) are described below.

Each structure is given as a SMILES string.

Test systems include TAOK3; TBK1; TEC; TESK1; TGFBR1; TGFBR2; TIE1; TLK1; TLK2; TNIK; TNK1; TNK2; TNNI3K; TRKB; TRPM6; TSSK1B; TSSK3.
Holding throughout (details): concentration: 1 μM, replicates: in singlicate; n = 1
The test system of the next experiment is T1, TIE2.
T1 construct: gene TEK

In another experiment the test system is T2, TRKA.
T2 construct: gene NTRK1

For a further experiment, the system named is T3, TRKC.
T3 construct: gene NTRK3
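Note: KINOMEscan kinase panel screen.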

In the case of `COc1ccccc1-c1ccc2c(NC(=O)C3CC3)n[nH]c2n1` [SB-711239], the “%Inh” value was 0% with TAOK3; 26% in the experiment with TBK1; 0% in the experiment with TEC; 8% in the experiment with TESK1; 14% in the experiment with TGFBR1; 1% with TGFBR2. Further, the “%Inh” value in the experiment with TIE1 turned out to be 6%; with TIE2 it was 11%; with TLK1, 0%; with TLK2, 2%; in the experiment on TNIK, 0%; with TNK1 it was 4%. For the same molecule, the “%Inh” value was 8% in the experiment with TNK2; 14% with TNNI3K; 24% in the experiment on TRKA; 0% in the experiment on TRKB; 20% in the experiment on TRKC; 0% in the experiment on TRPM6. The “%Inh” value in the experiment on TSSK1B was 0%; with TSSK3, 21%.
As for `Fc1cccc(COc2nnc(-c3ccc4c(c3)CCO4)o2)c1`, the “%Inh” value is 0% with TAOK3; 0% in the experiment on TBK1; 33% with TEC; 0% with TESK1; 10% with TGFBR1; 0% in the experiment on TGFBR2. In addition, the “%Inh” value is given as 7% in the experiment with TIE1; 0% with TIE2; 25% in the experiment with TLK1; 0% with TLK2; 14% with TNIK; 0% in the experiment on TNK1. The “%Inh” value was 0% in the experiment on TNK2; 0% with TNNI3K; 24% with TRKA; 0% in the experiment on TRKB; 48% in the experiment with TRKC; 0% in the experiment on TRPM6. Besides, the “%Inh” value in the experiment on TSSK1B and in the experiment with TSSK3 was 0% in each case.
As for `Cc1cccc(-c2nc(Nc3ccc4[nH]ncc4c3)c3ccccc3n2)n1` [GW857175], the “%Inh” value in the experiment with TAOK3 is given as 19%; with TBK1 it was 35%; with TEC, 3%; in the experiment with TESK1, 5%; in the experiment on TGFBR2 it was 0%; in the experiment with TIE1, 17%. Further, the “%Inh” value with TIE2 was 49%; in the experiment with TLK1 it was 23%; in the experiment on TLK2, 0%; with TNIK, 4%; in the experiment with TNK1, 0%; with TNK2 it was 10%. For the same molecule, the “%Inh” value in the experiment with TNNI3K is 0%; in the experiment on TRKA it was 52%; in the experiment on TRKB, 12%; with TRKC, 17%; in the experiment with TRPM6, 19%; in the experiment with TSSK1B it was 72%. Besides, the “%Inh” value with TSSK3 was found to be 51%.
With `Cc1csc(-c2nc(Nc3ccncc3)c3ccccc3n2)n1` [GW869640], the “%Inh” value came out at 29% in the experiment on TAOK3; 37% with TBK1; 9% in the experiment on TEC; 13% with TESK1; 88% in the experiment with TGFBR2; 36% in the experiment on TIE1. For the same molecule, the “%Inh” value with TIE2 came to 21%; with TLK1 it was 0%; in the experiment with TLK2, 1%; in the experiment with TNIK, 50%; in the experiment with TNK1 it was 21%; in the experiment on TNK2 it was 0%. The “%Inh” value in the experiment with TNNI3K turned out to be 18%; in the experiment with TRKA, 44%; with TRKB, 12%; in the experiment with TRKC it was 22%; with TRPM6 it was 44%; with TSSK1B, 0%. The “%Inh” value in the experiment with TSSK3 stood at 23%.
Regarding `COc1ccc(Nc2nccc(NCCNC(=O)Nc3ccccc3F)n2)cc1` [GSK1379901], the “%Inh” value was found to be 0% in the experiment with TAOK3; 21% with TBK1; 12% with TEC; 44% with TESK1; 3% in the experiment on TGFBR1; 0% in the experiment with TGFBR2. Also, the “%Inh” value in the experiment with TIE1, with TIE2, in the experiment with TLK1, in the experiment with TLK2, with TNIK and with TNK1 was 0% in each case. In addition, the “%Inh” value in the experiment on TNK2 is given as 31%; in the experiment on TNNI3K it was 14%; in the experiment on TRKA, 0%; in the experiment on TRKB, 0%; with TRKC, 18%; in the experiment with TRPM6, 11%. In addition, the “%Inh” value in the experiment with TSSK1B turned out to be 0%; in the experiment on TSSK3, 7%.
In the case of `Cc1cccc(-c2cc(Nc3ccncc3)c3ccccc3n2)n1` [GSK223675], the “%Inh” value came out at 0% in the experiment with TAOK3; 28% in the experiment with TBK1; 0% in the experiment with TEC; 63% in the experiment on TESK1; 0% with TGFBR2; 0% with TIE1. Also, the “%Inh” value worked out at 0% in the experiment on TIE2; 21% in the experiment with TLK1; 0% in the experiment on TLK2; 0% in the experiment on TNIK; 0% with TNK1; 0% with TNK2. The “%Inh” value in the experiment on TNNI3K, with TRKA, with TRKB, with TRKC, with TRPM6 and in the experiment on TSSK1B was 0% each time. For the same molecule, the “%Inh” value in the experiment with TSSK3 is 11%.
On to `CC(=O)Nc1nc2cnc(Nc3cc(NC(=O)c4cccc(CCC#N)c4)ccc3C)nc2s1`, for which the “%Inh” value with TAOK3 turned out to be 0%; with TBK1 it was 24%; in the experiment on TEC, 10%; in the experiment with TESK1 it was 0%; with TGFBR1, 0%; in the experiment with TGFBR2 it was 0%. Further, the “%Inh” value with TIE1 was determined as 0%; in the experiment with TIE2 it was 0%; with TLK1 it was 0%; in the experiment on TLK2, 7%; in the experiment on TNIK it was 7%; in the experiment with TNK1 it was 0%. Further, the “%Inh” value was determined as 9% with TNK2; 7% in the experiment with TNNI3K; 0% in the experiment on TRKA; 6% in the experiment on TRKB; 5% in the experiment with TRKC; 3% in the experiment on TRPM6. For the same molecule, the “%Inh” value in the experiment with TSSK1B was found to be 2%; in the experiment on TSSK3, 0%.
Take `COc1ccc(C2=C(Nc3cccc(C(=O)O)c3)C(=O)NC2=O)cc1` [SB-390765]: the “%Inh” value in the experiment with TAOK3 was 23%; in the experiment with TBK1, 11%; with TEC, 10%; with TESK1 it was 12%; with TGFBR1, 1%; in the experiment on TGFBR2 it was 0%. Also, the “%Inh” value with TIE1 came out at 7%; in the experiment with TIE2, 21%; in the experiment with TLK1 it was 1%; in the experiment on TLK2, 0%; in the experiment with TNIK it was 0%; in the experiment with TNK1, 5%. In addition, the “%Inh” value with TNK2 came to 6%; in the experiment on TNNI3K, 0%; in the experiment on TRKA, 47%; in the experiment on TRKB it was 0%; in the experiment with TRKC, 22%; in the experiment on TRPM6 it was 0%. The “%Inh” value with TSSK1B came out at 8%; with TSSK3, 0%.
